Measurements: PubChem BioAssay AID430 (Sanford-Burnham Center for Chemical Genomics, 2006)
About 1,100 (1.7%) of roughly 63,000 compounds were called active. This is one part of a sample in which actives are shown more often than they occur. Rule as the data show it: active = cytotoxicity above about 50%; inactive = the rest. Results with a measured potency or affinity are listed apart.

assay: HPDE-C7 pancreatic duct cell viability loss – fluorescence, HTS (AID 430); conditions: HPDE-C7 pancreatic duct cells viability, at 10 µM, stronger effect = higher value;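 also: cells exposed to compound for 48 hours before viability readout; 0% = vehicle and 100% = reference cytotoxic drug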

Row | Compound | cytotoxicity
1 | O=c1cc(CO)oc(C(Nc2ccccn2)c2ccccc2F)c1O (stereo unspecified) | -3.3% (inactive)
2 | CCC(=O)Nc1ccc(OC)cc1OC | -0.9% (inactive)
3 | CCn1c(=O)cc(SCC(=O)Nc2cccnc2)c2ccccc21 | -11.6% (inactive)
4 | Cc1nn2c(-c3ccc(Cl)cc3Cl)nnc2s1 | -9.3% (inactive)
5 | Cc1nc(NC(=O)c2ccccc2)sc1-c1csc(N)n1 | 39.2% (inactive)
6 | C=CCn1cnc2c(c1=O)c1nc3ccccc3nc1n2-c1ccccc1 | 1.4% (inactive)
7 | CSc1nc(-c2ccco2)nn1C(=O)c1ccco1 | -12.1% (inactive)
8 | Cc1ccc(Nc2nc(C)c(CCC(C)C)c(=O)[nH]2)cc1 | 7.1% (inactive)
9 | O=C(NC1CCCc2ccccc21)C1CCCO1 (stereo unspecified) | 2% (inactive)
10 | CC(C)c1cc(C(=O)Nc2cccc(Cl)c2)no1 | 1.6% (inactive)
11 | Cc1nn(Cc2ccccc2)c(C)c1C(=O)Nc1ccc(N2CCOCC2)cc1 | 6.2% (inactive)
12 | CCOC(=O)N1CCN(C(=O)c2ccc3c(=O)n(Cc4ccc(OC)cc4)c(=S)[nH]c3c2)CC1 | -14.8% (inactive)
13 | CCn1cc(SCC(=O)NCc2ccc3c(c2)OCO3)c2ccccc21 | 4.6% (inactive)
14 | CCn1c2ccccc2c2cc(NC(=O)CSc3nnc(-c4ccccc4OC)n3N)ccc21 | 57.2% (active)
15 | C=CCN(CC=C)S(=O)(=O)c1ccc2nsnc2c1 | -6.7% (inactive)
16 | CC(=O)C1=C(C)NC(SCC(=O)c2ccc(F)cc2)=C(C#N)C1c1ccco1 (stereo unspecified) | 79.8% (active)
17 | CCOc1ccc2nc(-c3ccccc3)[nH]c2c1 | 56.7% (active)
18 | COc1cccc(C2=NOC(C(=O)NC(C)(C)C)C2)c1 (stereo unspecified) | -11.2% (inactive)
19 | O=C(O)CCc1cc(I)c(Oc2ccc(O)c(I)c2)c(I)c1 | 92.3% (active)
20 | CCN(CCCNC(=O)CC(C(=O)N1CCc2ccccc21)n1ccnc1)c1ccccc1 (stereo unspecified) | -6.9% (inactive)
21 | CCOc1ccc(C2N(c3ccc(OC)cc3)C(=O)C3CCCN32)cc1OC (stereo unspecified) | 2.1% (inactive)

Row | Compound | cytotoxicity
22 | c1ccc2oc(NC3=NCN(CC4CCCO4)CN3)nc2c1 (stereo unspecified) | -19.3% (inactive)
23 | Fc1ccc(-c2ccc(-c3nn4c(-c5ccco5)nnc4s3)o2)cc1 | 73.5% (active)
24 | O=C(Nc1ccc(Cl)cc1)N1CCN(c2ccc3nnc(-c4ccc(F)cc4)n3n2)CC1 | 69.6% (active)
25 | CN(Cc1ccccc1)Cc1nc2c(c(=O)n(C)c(=O)n2C)n1Cc1ccc(F)cc1 | -29.4% (inactive)
26 | CCN(CC)C(=O)CSC(=Nc1ccccc1F)NC#N | 3.7% (inactive)
27 | CC1(C)Cc2cccc(OCC(=O)N3CCN(S(=O)(=O)c4ccccc4)CC3)c2O1 | -2.1% (inactive)
28 | CCCC(C)NC(=O)c1ccc(F)cc1 (stereo unspecified) | -1.2% (inactive)
29 | COc1cc(-c2nnc3sc(-c4ccncc4)nn23)cc(OC)c1OC | -12.2% (inactive)
30 | Cc1ccc(C(N)=S)c(C)c1 | -27.6% (inactive)
31 | COc1ccc(-c2nnc(SCC(=O)NC(C)c3ccccc3)o2)cc1OC (stereo unspecified) | -26.2% (inactive)
32 | O=C(Cn1c(=O)n(-c2cccc(Cl)c2)c(=O)n1CC(=O)N1CCCCC1)N1CCCCC1 | 1% (inactive)
33 | Cc1ccc(-c2nnn(CC(=O)N(c3ccccc3)C(C(=O)NC3CCCC3)c3ccco3)n2)o1 (stereo unspecified) | -1% (inactive)
34 | Cc1noc(C)c1S(=O)(=O)Nc1ccc(C(=O)N2CCN(c3ccc(Cl)cc3)CC2)cc1 | -12.9% (inactive)
35 | Nc1nc2n(n1)C(c1cccc(Cl)c1)CC(c1ccc(F)cc1)N2 (stereo unspecified) | 10.8% (inactive)
36 | CC1=C(C(=O)NCc2ccccc2)C(c2ccc(C)o2)n2ncnc2N1 (stereo unspecified) | -15% (inactive)
37 | COCCCN1C(=O)c2[nH]nc(-c3cc(C)cc(C)c3O)c2C1c1ccc(O)c(OC)c1 (stereo unspecified) | -2.5% (inactive)
38 | COc1ccc(-c2nnc(Nc3nc4c(OC)cccc4s3)o2)cc1 | 85.9% (active)
39 | Cc1ccc(Cn2nc(C)c(NC(=O)c3cc(-c4ccc5c(c4)OCO5)on3)c2C)cc1 | 16.2% (inactive)
40 | O=c1[nH]c(NCCCO)nc2c1C1(CCCC1)Cc1ccccc1-2 | 23.9% (inactive)
41 | Cc1noc(C)c1CSc1nc2ccccc2nc1NS(=O)(=O)c1ccc(Cl)cc1 | 81.1% (active)
42 | c1ccc2c(Cn3ccnc3)c[nH]c2c1 | -14% (inactive)

Row | Compound | cytotoxicity
43 | c1ccc(CSc2nnc(-c3c[nH]c4ccccc34)o2)cc1 | -3.6% (inactive)
44 | Cc1ccccc1OCc1nc(-c2ccccc2)no1 | -12.2% (inactive)
45 | Cc1oc(-c2ccc(F)cc2)cc1-c1nn2c(-c3ccco3)nnc2s1 | -18% (inactive)
46 | Cc1[nH]nc2c1C1(CCN(C(=O)c3ccccc3)CC1)C(C#N)=C(N)O2 | -19.1% (inactive)
47 | CN1CCN(S(=O)(=O)c2ccc3c4c(cccc24)C(=O)N3)CC1 | 5.6% (inactive)
48 | c1ccc(CCN2CN(CCCN3CCOCC3)c3nc4ccccc4n3C2)cc1 | -23.9% (inactive)
49 | CCCOc1ccc(C(=O)NCc2cccnc2)cc1 | -13.2% (inactive)
50 | COc1ccc(Cl)cc1S(=O)(=O)n1nnc2ccccc21 | 3.1% (inactive)
51 | CCOC(=O)CN1C(=O)C(O)=C(C(C)=O)C1c1ccccc1 (stereo unspecified) | -3.4% (inactive)
52 | O=C(NCc1cccs1)c1cc2ccccc2o1 | -2.4% (inactive)
53 | CCc1nnc(NC(=O)c2ccc(S(=O)(=O)N(CC)Cc3ccccc3)cc2)o1 | 35.7% (inactive)
54 | COc1cnn(-c2ccccc2)c(=O)c1N(C)C | -1.2% (inactive)
55 | CC(=O)N1CCN(Cc2cc(=O)n3cc(Cl)c(C)c(Cl)c3n2)CC1 | -7.9% (inactive)
56 | CCCCn1c(-c2nonc2NC(=O)c2ccccc2Cl)nc2ccccc21 | 69.4% (active)
57 | CCOCC(=O)Nc1ccc(S(=O)(=O)NCCc2ccccc2)cc1 | 4.2% (inactive)
58 | CCOC(=O)c1ccc(NC(=O)CSc2nc3c(c(=O)n2CC)SC(C)C3)cc1 (stereo unspecified) | 55.3% (active)
59 | Cc1ccc(-n2nnc3c(=O)n(Cc4cccc(C)c4)cnc32)cc1 | 0.4% (inactive)
60 | Cn1nnnc1Sc1nc(-c2cccnc2)nc2ccccc12 | 99.3% (active)
61 | O=C(NCc1ccco1)C1OCCc2ccccc21 (stereo unspecified) | -15.1% (inactive)
